Assay outcomes (PubChem BioAssay)
Vaccinia mCherry = vaccinia inhibition (mCherry reporter); Vaccinia virus mCherry reporter infection, fluorescence; Potency, µM (series often up to 36.5 µM), inactives show at the top dose activity change, negative = inhibition, actives largely listed as inhibitors; hit rate 0.63% among 310,000; AID 720579; calls by dose curve; tested in A549 cells; further: nearly all actives have a fitted effect of over 35% in size
Vaccinia Venus = vaccinia inhibition (Venus reporter); Vaccinia virus Venus reporter expression, fluorescence; Potency, µM (top dose mostly 36.5 µM), without a hit: at the top dose activity change, negative = inhibition, actives largely listed as inhibitors; hit rate 0.46% among 330,000; AID 720580; calls by dose curve; tested in A549 cells; further: nearly all actives have a fitted effect of over 30% in size
AMA1 RON2 block = AMA1-RON2 (P. falciparum) interaction inhibition; Potency, µM (top dose mostly 58.2 µM), inactives show at the highest dose activity change, negative = inhibition, usual class: inhibitors; AlphaScreen AMA1-biotinylated RON2 peptide binding; hit rate 0.2% among 360,000; AID 720542;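 further: 0% = vehicle wells and -100% = peptide control; nearly all actives have a fitted effect of over 45% in size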
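AMA1 (3D7) with his tag at 25 nM final met compounds first, then biotinylated RON2 peptide at 25 nM; detection used donor plus acceptor beads, 10 µg/mL apiece, read by AlphaScreen after 30 min at room temperature.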
Pf growth 48h = inhibits P. falciparum growth in the first generation, 48 h; P. falciparum luciferase growth in erythrocytes, 48 h; Potency, µM (highest dose often 28.7 µM), without a hit: top-dose activity change, negative = inhibition, most hits filed as inhibitors; hit rate 5.9% among 310,000
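Luminescence readout; reporter = integrated firefly luciferase in P. falciparum. RBC culture at 2% hematocrit, 0.1% parasitemia final, 37 C/5% CO2; decreased signal taken as growth inhibition.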
Pf growth 96h = inhibits malaria parasite growth, 96 h; hit rate 6.9% among 320,000; AID 504834; P. falciparum luciferase reporter growth, 96 h; Potency, µM (doses to about 28.7 µM), inactives show top-dose activity change, negative = inhibition, most hits filed as inhibitors
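Delayed-death screen, second-generation endpoint: infected erythrocytes, 2% hematocrit, 0.05% parasitemia final; 96 hours at 37 C, 5% CO2; luciferase detection reagent; luminescence decrease equals reduced growth.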
* marks the source's active call; other numbers are inactive results; i = inactive; ? = inconclusive; . = no result given; ! = not confirmed by another sample; [ ] = dose if it differs, or a comment. Sampled rows, rich in hits. Any-hit rate of the full collection: about 8.7%. Unless noted, the call rests on the fitted dose curve; in most records, active means well fitted curve in the direction sought with a large enough effect; inconclusive means small, poorly fitted or top-dose-only effect, or another doubt; inactive means no such curve, though single readings can be large; an effect the other way counts as inactive or inconclusive. Unless noted, on the % scale 0 is the no-effect control and ±100 the full control effect; potency means the concentration at half of the fitted maximal effect.

SMILES | Vaccinia mCherry | Vaccinia Venus | AMA1 RON2 block | Pf growth 48h | Pf growth 96h
CCc1ccc(S(=O)(=O)Nc2cccc(-c3ccc(N4CCCCC4)nn3)c2)s1 | -10% | -17% | . | . | .
C=CCn1c(SCC(=O)Nc2ccc(-c3nc4ccc(C)cc4s3)cc2)nnc1-c1ccncc1 | i | -19% | 7% | 127% | ?
COc1ccc(C2C(C#N)=C(N)OC3=C2C(=O)CCC3)cc1Cn1nc(C)c([N+](=O)[O-])c1C (stereo not given) | . | -36% | 0% | 12µM* | 24%
Nc1cccc2[nH]cnc12 | i | -16% | . | . | .
CCC(CC)C(=O)N1CCc2cc(OC)c(OC)cc2C1COc1ccc2c(C)cc(=O)oc2c1 (stereo not given) | -8% | -5% | . | . | .
Cc1nn(-c2ccccc2)c(N2CCCCC2)c1/C=N/O | -8% | -12% | -2% | -16% | 6%
Cc1ccc2cc(CN(CCN3CCCC3)C(=O)Nc3ccccc3)c(=O)[nH]c2c1C | -15% | -10% | -6% | 10µM* | ?
COC(=O)CSc1ccc(S(=O)(=O)N2CCOCC2)cc1[N+](=O)[O-] | -8% | 0% | 12% | 20% | 10µM*
Cc1ccccc1-c1nnc(SCC(=O)NCC2CCCO2)o1 (stereo not given) | . | . | 15% | 6% | ?
CCOc1cc(CNC2CCCC2)c(Cl)cc1OCC(=O)Nc1ccccc1 | . | . | -4% | 10µM* | 18%
COc1cccc(C2C3=C(N=C4SCC(=O)N42)c2ccccc2CC3)c1OC (stereo not given) | . | -18% | 61% | 12µM* | 186%
Cc1ccc(NC2=CC(=O)C(=O)c3ccccc32)cc1 | . | . | -19% | 0.52µM* | 0.83µM*
Cc1cc(O)ccc1C1(c2ccc(O)cc2C)OC(=O)c2ccccc21 | . | -29% | 3% | 7% | 36%
CCCCn1c(N)c(N(Cc2ccccc2OC)C(=O)c2ccc([N+](=O)[O-])s2)c(=O)[nH]c1=O | ? | ? | 3% | 10µM* | 9.3µM*
CN(C)c1ccc(CN(CC2CCCO2)C(=O)c2cc3ccccc3o2)cc1 (stereo not given) | i | -9% | 16µM* | -24% | ?
Oc1ccc(NCc2ccc(OCc3ccccc3)cc2)cc1 | -10% | -1% | 42% | 1%[0.00184 µM] | 3%
C[n+]1cccc2cccc([O-])c21 | . | . | ? | 3.3µM* | ?
CCN(CC)S(=O)(=O)c1ccc(S(=O)(=O)NCc2cccs2)cc1 | -12% | -8% | -17% | 22% | 8.3µM*
Cc1cc2oc3c(c(=O)c2cc1C)C(c1ccc(C(C)C)cc1)N(c1nc(C)c(C)s1)C3=O (stereo not given) | 3% | -6% | . | . | .
O=C(CC1N=C2c3ccccc3N=C(SCc3ccccc3Cl)N2C1=O)NCc1cccs1 (stereo not given) | -17% | -10% | . | . | .
O=C(Nc1ccccc1C(=O)NCc1ccco1)c1ccco1 | . | . | 3% | 3% | .
Cc1c(C(=O)N2CCN(c3ccccn3)CC2)oc2c(F)cccc12 | i | -8% | -7% | 10µM* | 2.3µM*
COc1cccc(CN(C)CC(=O)Nc2cc(S(=O)(=O)N3CCCC3)ccc2Cl)c1OC | -28% | -20% | 19% | 12µM* | ?
CCOc1ccc(NCc2nnc(SCC(=O)Nc3nc(-c4ccccc4)cs3)n2-c2ccccc2)cc1 | 11µM* | ? | -5% | 8% | -14%
CCOc1ccccc1OCCC(=O)N1CCN(S(=O)(=O)c2ccccc2[N+](=O)[O-])CC1 | . | . | -7% | 12µM* | ?
SMILES | Vaccinia mCherry | Vaccinia Venus | AMA1 RON2 block | Pf growth 48h | Pf growth 96h
Cc1ccc(C=C2C(=O)c3ccccc3C2=O)s1 | 2% | 7% | ? | . | 12µM*
CCOC(=O)c1ccccc1NC(=O)c1cc2c(s1)-c1ccccc1SC2 | -5%[7.34 µM] | -5%[7.34 µM] | . | . | .
O=C(NCCN1CCOCC1)c1ccncc1 | . | . | 0% | 10% | -13%
CCC(C)Nc1nc(OC(C(F)(F)F)C(F)(F)F)nc(OC(C(F)(F)F)C(F)(F)F)n1 (stereo not given) | i | -9% | 4% | 3% | ?
Cc1ccc(C)c(S(=O)(=O)N2CCN(C(=O)c3ccccc3Cc3ccccc3)CC2)c1 | i | -1% | -5% | 12µM* | ?
Cc1cc[n+](CC#N)cc1 | -14% | -12% | . | . | .
CCCn1c(NC(=S)Nc2ccccc2)nc2ccccc21 | ? | ? | 15% | ? | 42%
Cc1nn(-c2ccccn2)c2c1-c1nc(N)sc1CC2 | 20% | 2% | . | . | .
CCN1C(=NCCN2CCOCC2)N[C@@H](c2ccccc2)C(C(=O)OC)=C1C | -12% | -6% | 2% | 3% | 1.1µM*!
CCN(CC)S(=O)(=O)c1cccc(C(=O)NC(Cc2c[nH]c3ccccc23)c2nnc3n2CCC3)c1 (stereo not given) | -4% | -9% | 32% | 9.3µM* | 8.3µM*
CCNC(=O)NC(=O)CSc1ccc(S(=O)(=O)N(C)C2CCCCC2)cn1 | ? | -17% | 5%[11.6 µM] | 12µM* | 9.3µM*
Cc1ccc(CNC(=O)c2ccc(CSCc3c(F)cccc3Cl)o2)cc1 | -2% | 6% | . | . | .
CCOc1ccc(-c2nnc(SCC(=O)Oc3ccccc3)o2)cc1 | -12% | -5% | . | . | .
Cc1ccc(NC(=O)CCN2C(=O)c3cccc4cccc(c34)C2=O)cc1 | i | -1% | 21% | 0% | ?
O=C(CSc1nc(O)cc(=O)n1-c1ccccc1)Nc1ccc2c3c(cccc13)CC2 | i | 4% | -14% | ? | 8.3µM*
CCOC(=O)CS(=O)(=O)c1nc(-c2ccccc2)cc(C(F)(F)F)n1 | . | 10µM* | 6% | 0% | 39%
COc1ccccc1NC(=O)CSC1=Nc2ccccc2C2=NC(CCC(=O)NCc3ccco3)C(=O)N12 (stereo not given) | -19% | -20% | . | . | .
Cc1ccc(C(C(=O)Nc2ccc(C(C)C)cc2)N(C)C(=O)c2ccc(=O)[nH]c2)cc1 (stereo not given) | -10% | -24% | -6% | ? | 330%
COc1ccc(C(=O)NCCn2cc(SCC(=O)NCC3CCCO3)c3ccccc32)cc1OC (stereo not given) | i | -16% | -8% | 8.3µM* | 6.6µM*
CC(C)N(C(=O)Cn1cc(SCC(N)=O)c2ccccc21)C(C)C | -9% | 0% | 20% | -12% | ?
C=CCn1c(SCC(=O)Nc2ccccc2)nc2scc(-c3cccs3)c2c1=O | -13% | -6% | -8% | . | -11%
COc1ccc(CNC(=O)c2cc(C3CC3)nc3c2cnn3C(C)C)cc1OC | . | . | 10% | -11% | ?
O=C(CNC(c1ccccc1)c1ccccc1)Nc1ccccc1F | -14% | -11% | 17% | ? | ?
Cc1ccc(-n2nnnc2SC(C)C(=O)Nc2ccc(Cl)cn2)cc1 (stereo not given) | ? | -15% | -11% | ? | 9.3µM*
Clc1ccc(C2[C@H]3CN(Cc4ccc(-c5ccccc5)cc4)[C@H](c4ccccc4)C34CC2(c2cccnc2)C4)cn1 (stereo not given in full) | . | . | . | 3.3µM* | 2.3µM*
CCOC(=O)c1sc(N2C(=O)c3oc4ccc(C)cc4c(=O)c3C2c2ccccc2F)nc1C (stereo not given) | -6% | -2% | . | . | .
CC1(C)Cc2c(c(N3CCOCC3)nc3sc4c(NCc5ccco5)nnnc4c23)CS1 | . | ? | -5% | ? | 10%
